Reference: PubChem BioAssay (Tox21)
“And” between values parts separate entries of the source, which are not always exact repeats. Equal values may be shown once. Results filed as inconclusive are left out. Some structures have more than one record in an assay (separate samples or runs), and their calls can disagree. The source made the active and inactive calls. Unless noted, the call rests on the fitted dose curve.

What was measured:
[1] = Nuclear factor erythroid 2-related factor 2/antioxidant responsive element (Nrf2/ARE) small molecule agonists: qHTS cell viability counter screen in human keratinocytes (AID 1919968; active means well fitted curve in the direction sought with a large enough effect in the repeat runs; an effect the other way counts as inactive or inconclusive; further: nearly all actives have a fitted effect of over 55% in size)
In short: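 Fluorescence read-out from CellTiter-Fluor after 1 h at 37 C. Wells held HaCaT-derived ARE-luciferase reporter cells (1,500/well) treated 23 h with DMSO-dissolved compounds. Run in the same wells as the luciferase agonist read.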

[2] = Nuclear factor erythroid 2-related factor 2/antioxidant responsive element (Nrf2/ARE) small molecule agonists: luciferase reporter gene qHTS assay in human keratinocytes (AID 1919969); further: nearly all actives have a fitted effect of over 35% in size; further: potency means the concentration at half of the fitted maximal effect
[3] = target: Gonadotropin-releasing hormone receptor (Homo sapiens) (UniProt P30968); assay: Human gonadotropin-releasing hormone receptor (GnRHR) small molecule agonists, calcium flux assay in GnRHR-HEK293 cells (AID 1920063); further: nearly all actives have a fitted effect of over 35% in size; further: potency means the concentration at half of the fitted maximal effect
Sequence of Gonadotropin-releasing hormone receptor (Homo sapiens) (P30968 whole entry, looked up): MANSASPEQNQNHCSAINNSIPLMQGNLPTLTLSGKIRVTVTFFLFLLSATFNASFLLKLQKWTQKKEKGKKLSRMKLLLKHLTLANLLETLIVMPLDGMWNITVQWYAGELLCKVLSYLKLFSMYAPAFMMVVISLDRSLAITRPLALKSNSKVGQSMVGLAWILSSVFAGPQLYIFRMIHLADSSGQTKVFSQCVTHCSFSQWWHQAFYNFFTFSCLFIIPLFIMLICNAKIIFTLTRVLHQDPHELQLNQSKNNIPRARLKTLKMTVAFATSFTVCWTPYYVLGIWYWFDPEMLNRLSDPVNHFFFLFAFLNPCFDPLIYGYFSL
In short: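 Calcium-dye fluorescence, Ex/Em=480/540, recorded every 1 sec over 3 min after compound addition to GnRHR-HEK293 cells. Cells had been seeded 18 hours earlier and dye-loaded for 1 hour at 37 C. Fifteen concentrations, triplicates.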

[4] = target: KiSS-1 receptor (Homo sapiens) (UniProt Q969F8); assay: Human kisspeptin (KISS1R) small molecule agonists, calcium flux assay in KISS1R-HEK293 cells (AID 1920064; active means well fitted curve in the direction sought with a large enough effect in the repeat runs; an effect the other way counts as inactive or inconclusive; further: potency means the concentration at half of the fitted maximal effect)
Sequence of KiSS-1 receptor (Homo sapiens) (Q969F8 whole entry, looked up): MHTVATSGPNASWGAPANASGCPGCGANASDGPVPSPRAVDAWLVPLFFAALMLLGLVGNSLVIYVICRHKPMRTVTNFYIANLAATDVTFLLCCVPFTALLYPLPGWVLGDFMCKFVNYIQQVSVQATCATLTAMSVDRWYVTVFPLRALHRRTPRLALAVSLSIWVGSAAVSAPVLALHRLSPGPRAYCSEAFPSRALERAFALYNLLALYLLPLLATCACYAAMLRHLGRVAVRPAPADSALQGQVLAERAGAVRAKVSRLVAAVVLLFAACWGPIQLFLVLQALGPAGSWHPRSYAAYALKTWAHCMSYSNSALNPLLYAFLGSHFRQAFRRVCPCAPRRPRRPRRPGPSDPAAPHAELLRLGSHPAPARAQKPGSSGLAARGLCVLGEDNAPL
In short: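 Calcium flux read-out: kinetic fluorescence at Ex/Em=480/540, 1 s intervals over 3 min, after pin-tool compound addition to dye-loaded KISS1R-HEK293 cells. Fifteen concentrations, triplicates.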

[5] = G protein-coupled receptor (GPCR) small molecule agonists, calcium flux assay: HEK293 wild type cell line counter screen (AID 1920065); further: potency means the concentration at half of the fitted maximal effect
In short: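 Agonist mode; 18 h seeding at 37 C, 1 h dye load at 37 C; compounds pinned from DMSO, ATP as positive control; kinetic fluorescence 480/540 nm, 3 min, 1 s reads; 15 concentrations, triplicate.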

[6] = p53 small molecule agonists, cell-based qHTS assay with rat liver microsomes (AID 1963578)
In short: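 p53RE-bla cells, 4,000/well, pre-incubated 5 h, then given compounds plus rat liver microsomes (0.5 mg/mL final) and NADPH (0.5 mg/mL final). Incubation 16 h at 37 C; beta-lactamase reporter read by LiveBLAzer fluorescence after 2 h at room temperature.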

[7] = p53 small molecule agonists, cell-based qHTS assay with human liver microsomes: qHTS cell viability counter screen (AID 1963579); further: nearly all actives have a fitted effect of over 45% in size; further: potency means the concentration at half of the fitted maximal effect
In short: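 p53RE-bla cells, 4,000/well, dosed 5 hours after plating, with human liver microsomes (0.5 mg/mL final) plus NADPH (0.5 mg/mL final), 16 hours at 37 C. Viability read as CellTiter-Glo luminescence after 30 min at room temperature.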

[8] = p53 small molecule agonists, cell-based qHTS assay with rat liver microsomes: qHTS cell viability counter screen (AID 1963580); further: nearly all actives have a fitted effect of over 45% in size
In short: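 Cytotoxicity counter screen: intracellular ATP read by CellTiter-Glo luminescence in the p53 reporter wells. HCT-116 p53RE-bla cells were treated for 16 h at 37 C alongside rat liver microsomes and NADPH, each 0.5 mg/mL final.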

[9] = p53 small molecule agonists, cell-based qHTS assay: qHTS cell viability counter screen (AID 1963581); further: nearly all actives have a fitted effect of over 45% in size
In short: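 Cytotoxicity read-out: ATP-based luminescence (CellTiter-Glo, 30 min RT) measured in the same wells as the p53 reporter assay, HCT-116 p53RE-bla cells, 16 h compound exposure at 37 C.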

[10] = target: 5-hydroxytryptamine receptor 2A (Homo sapiens) (UniProt P28223); assay: 5-hydroxytryptamine receptor 2A (HTR2A) small molecule antagonists, cell-based qHTS assay (AID 1963586); further: nearly all actives have a fitted effect of over 45% in size
Sequence of 5-hydroxytryptamine receptor 2A (Homo sapiens) (P28223 whole entry, looked up): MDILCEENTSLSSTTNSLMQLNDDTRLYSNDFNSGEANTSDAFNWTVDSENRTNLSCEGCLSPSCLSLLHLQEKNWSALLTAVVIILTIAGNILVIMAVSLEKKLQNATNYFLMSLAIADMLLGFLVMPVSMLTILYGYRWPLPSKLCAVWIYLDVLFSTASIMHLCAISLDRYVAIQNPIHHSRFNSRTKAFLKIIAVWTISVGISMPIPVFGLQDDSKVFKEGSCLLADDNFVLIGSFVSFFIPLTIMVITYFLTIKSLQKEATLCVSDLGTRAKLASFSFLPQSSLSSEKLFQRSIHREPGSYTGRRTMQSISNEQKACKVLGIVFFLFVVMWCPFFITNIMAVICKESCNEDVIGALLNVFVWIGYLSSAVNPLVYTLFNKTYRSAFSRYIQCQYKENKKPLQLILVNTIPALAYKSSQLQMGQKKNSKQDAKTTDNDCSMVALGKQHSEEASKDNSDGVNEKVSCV
In short: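 CHO cells stably expressing human HTR2A were plated for 18 h at 37 C, then loaded with calcium dye for 1 h. Compounds were preincubated 5 min at room temperature before DOI (4 nM solution) was added. Kinetic fluorescence was read for 3 min.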

[11] = target: 5-hydroxytryptamine receptor 2A (Homo sapiens) (UniProt P28223); assay: 5-hydroxytryptamine receptor 2A (HTR2A) small molecule agonists, cell-based qHTS assay (AID 1963587); further: nearly all actives have a fitted effect of over 30% in size; further: potency means the concentration at half of the fitted maximal effect
In short: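 Kinetic calcium-flux fluorescence (2 min, 1 sec intervals) after compound addition in agonist mode. HTR2A-CHO cells were cultured 18 h, then dye-loaded 1 h at 37 C.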

[12] = target: Muscarinic acetylcholine receptor M1 (Homo sapiens) (UniProt P11229); assay: Cholinergic receptor muscarinic 1 (CHRM1) small molecule antagonists, cell-based qHTS assay (AID 1963588); further: nearly all actives have a fitted effect of over 40% in size
Sequence of Muscarinic acetylcholine receptor M1 (Homo sapiens) (P11229 whole entry, looked up): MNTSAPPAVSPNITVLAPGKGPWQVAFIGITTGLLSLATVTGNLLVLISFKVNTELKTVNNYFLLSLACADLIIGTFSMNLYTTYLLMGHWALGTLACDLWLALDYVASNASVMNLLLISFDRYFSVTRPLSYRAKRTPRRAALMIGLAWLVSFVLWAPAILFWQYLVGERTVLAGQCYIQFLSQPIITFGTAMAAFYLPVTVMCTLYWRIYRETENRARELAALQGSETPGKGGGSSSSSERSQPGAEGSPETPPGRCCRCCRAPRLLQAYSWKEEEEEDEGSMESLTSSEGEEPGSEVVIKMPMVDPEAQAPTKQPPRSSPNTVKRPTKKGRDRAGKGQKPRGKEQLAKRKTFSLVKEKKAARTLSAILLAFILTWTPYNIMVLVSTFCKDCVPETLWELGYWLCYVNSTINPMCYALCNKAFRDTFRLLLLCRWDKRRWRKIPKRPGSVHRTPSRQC
In short: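 Compounds were tested at 15 concentrations in three independent runs. Dye-loaded CHRM1-CHO cells were exposed 5 min at room temperature before stimulation by acetylcholine added at 50nM. Intracellular calcium was read kinetically on FDSS for 3 min.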

[13] = target: Muscarinic acetylcholine receptor M1 (Homo sapiens) (UniProt P11229); assay: Cholinergic receptor muscarinic 1 (CHRM1) small molecule agonists, cell-based qHTS assay (AID 1963589); further: nearly all actives have a fitted effect of over 35% in size
In short: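 Calcium flux read-out: kinetic fluorescence at 1 sec intervals after pin-tool compound addition to dye-loaded CHRM1-CHO cells (human M1). Agonist mode; 15 concentrations tested in triplicate independent runs.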

[14] = cAMP Responsive Elements (CRE) small molecule agonists, cell-based qHTS assay (AID 1963590)
In short: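 Beta-lactamase reporter readout: LiveBLAzer B/G FRET substrate, 2 h at room temperature, added after 3 h compound treatment of CRE-bla HEK 293T cells at 37 C/5% CO2.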

[15] = cAMP Responsive Elements (CRE) small molecule antagonists, cell-based qHTS assay (AID 1963591; active means well fitted inhibition curve with a large enough effect in the signal ratio in the repeat runs, not every such curve was filed as active; the % refers to the signal ratio)
In short: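 HEK293T CRE-bla; 18 h preincubation; compound pin-transfer; NKH477 0.25 uM final, 3 h, 37 C; LiveBLAzer FRET substrate 2 h RT.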

[16] = target: Beta-2 adrenergic receptor (Homo sapiens) (UniProt P07550); assay: Adrenergic beta2 receptor (ADRB2) small molecule antagonists, cell-based qHTS assay (AID 1963592); further: series mostly up to about 92 µM; nearly all actives have a fitted effect of over 50% in size
Sequence of Beta-2 adrenergic receptor (Homo sapiens) (P07550 whole entry, looked up): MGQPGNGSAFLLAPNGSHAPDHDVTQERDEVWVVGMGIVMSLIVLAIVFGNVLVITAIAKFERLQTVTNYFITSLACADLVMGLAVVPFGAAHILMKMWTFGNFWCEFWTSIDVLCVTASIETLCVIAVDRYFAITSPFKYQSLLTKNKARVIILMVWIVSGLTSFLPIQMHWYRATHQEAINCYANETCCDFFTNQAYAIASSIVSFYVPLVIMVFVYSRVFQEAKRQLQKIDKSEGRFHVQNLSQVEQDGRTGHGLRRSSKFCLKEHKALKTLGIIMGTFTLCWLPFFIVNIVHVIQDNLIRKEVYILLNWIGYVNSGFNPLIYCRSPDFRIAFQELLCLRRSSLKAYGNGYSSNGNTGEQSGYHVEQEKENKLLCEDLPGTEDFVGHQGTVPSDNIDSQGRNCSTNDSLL
In short: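 Assay format: CHO-ADRB2 cells, 18-20hr seeding at 37C/5% CO2, then compound plus 1nM isoproterenol agonist mix for 0.5hr RT. Homogeneous time-resolved fluorescence cAMP detection after 1hr, expressed as 665/615 nm ratio.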

[17] = target: D(2) dopamine receptor (Homo sapiens) (UniProt P14416); assay: Dopamine D2 receptor (DRD2) small molecule agonists, cell-based qHTS assay (AID 1963594); further: nearly all actives have a fitted effect of over 35% in size; further: potency means the concentration at half of the fitted maximal effect
Sequence of D(2) dopamine receptor (Homo sapiens) (P14416 whole entry, looked up): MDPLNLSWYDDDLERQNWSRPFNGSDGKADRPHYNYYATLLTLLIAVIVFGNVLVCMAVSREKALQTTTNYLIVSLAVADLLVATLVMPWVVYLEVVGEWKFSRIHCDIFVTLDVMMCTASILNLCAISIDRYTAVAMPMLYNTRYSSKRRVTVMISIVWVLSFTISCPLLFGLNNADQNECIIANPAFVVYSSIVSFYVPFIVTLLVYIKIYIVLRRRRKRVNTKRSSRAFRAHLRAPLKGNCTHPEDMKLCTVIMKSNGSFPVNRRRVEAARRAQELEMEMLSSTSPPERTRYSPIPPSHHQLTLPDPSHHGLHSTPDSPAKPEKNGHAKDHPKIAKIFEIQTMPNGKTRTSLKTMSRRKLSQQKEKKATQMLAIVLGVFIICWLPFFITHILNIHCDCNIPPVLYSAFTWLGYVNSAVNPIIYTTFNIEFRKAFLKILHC
In short: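 cAMP accumulation in DRD2-HEK293 cells measured by HTRF after 1 h detection; compounds added 10 min before NKH477 (200nM […]) forskolin-analogue stimulation, 30 min at room temperature, with Ro20-1724 present at 0.1 mM final.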

[18] = target: D(2) dopamine receptor (Homo sapiens) (UniProt P14416); assay: Dopamine D2 receptor (DRD2) small molecule antagonists, cell-based qHTS assay (AID 1963595; active means well fitted inhibition curve with a large enough effect in the signal ratio in the repeat runs, with a control signal flat; the % refers to the signal ratio)
In short: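 Stable D2 receptor HEK293 line, 24 h after seeding. Compound preincubated 10 min, then quinpirole (12 nM) with forskolin analogue NKH477 (200 nM), 30 min, room temperature. Detection by time-resolved FRET of cAMP.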

[19] = target: Beta-2 adrenergic receptor (Homo sapiens) (UniProt P07550); assay: Adrenergic beta2 receptor (ADRB2) small molecule agonists, cell-based qHTS assay (AID 1963593); further: potency means the concentration at half of the fitted maximal effect;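 on activation: CHO cells stably overexpressing human ADRB2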
In short: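 CHO cells stably over-expressing ADRB2 were plated overnight at 37C, then dosed with compounds plus a stimulation mix containing 100uM IBMX and 25uM Ro-20-1724 for 0.5hr at room temperature. cAMP was measured by HTRF competition, 1hr.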

[20] = p53 small molecule agonists, cell-based qHTS assay (AID 1963582; active means well fitted activation curve with a large enough effect in the signal ratio in the repeat runs, not every such curve was filed as active; the % refers to the signal ratio)
In short: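 Fluorescence intensity read-out of a beta-lactamase reporter under a p53 response element. Cells were exposed to DMSO-dissolved compounds for 16 h at 37 C, then developed with FRET substrate for 2 h at RT.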

Measured: Potency

CC(C)(C)c1ccc(O)c(O)c1
active: [2] 63.2 µM and 8.63 µM
not listed: [19] | [20]
inactive: all other assays above

O=C(O)CONC(=O)c1ccccc1
not listed: [9] | [20]
inactive: all other assays above

NC(=Nc1ccccc1)Nc1ccccc1
active: [3] 5.49 µM and 15.1 µM | [4] 21.4 µM and 23.9 µM | [5] 15.5 µM
19.3 µM (active) and inactive: [2]
not listed: [9] | [10] | [11] | [12] | [13] | [19]
inactive: all other assays above

COc1cc(C)c(Cc2cnc(N)nc2N)cc1OC
not listed: [11]
inactive: all other assays above

CCCCCCCCCCCCCCC(=O)NC(CO)CCCCCCCCCCCCCC (stereo not drawn)
not listed: [11]
inactive: all other assays above

F[Si-2](F)(F)(F)(F)F
not listed: [20]
inactive: all other assays above

COc1ccc2cccc(CCNC(C)=O)c2c1
not listed: [9]
inactive: all other assays above

[Cl][In]([Cl])[Cl]
active: [2] 3.44 µM
not listed: [12] | [19]
inactive: all other assays above

CC(=O)Nc1ncc([N+](=O)[O-])s1
not listed: [8] | [14] | [19]
inactive: all other assays above

CCCO[Si](OCCC)(OCCC)OCCC
not listed: [9]
inactive: all other assays above

CCCCC(CC)COCC1CO1 (stereo not drawn)
not listed: [6] | [20]
inactive: all other assays above

CCCCN=C(N)N=C(N)N
not listed: [6] | [13] | [19]
inactive: all other assays above

Cc1cc(C)cc(OCC2CNC(=O)O2)c1 (stereo not drawn)
not listed: [8] | [17] | [20]
inactive: all other assays above

CC1(C)C2=CCCC(C)(C)[C@]23CC[C@H]1C3
not listed: [20]
inactive: all other assays above

CC(=O)OC1CC(C)OC(C)O1 (stereo not drawn)
not listed: [6] | [20]
inactive: all other assays above

CCC(C)c1ccccc1O (stereo not drawn)
not listed: [6] | [20]
inactive: all other assays above

C=CC(=O)NCOCCCC
not listed: [6] | [20]
inactive: all other assays above

COc1ccc2nc(N)sc2c1
inactive and 54.5 µM (active): [2]
not listed: [6] | [20]
inactive: all other assays above

O=C(c1ccccc1O)c1ccccc1O
not listed: [13] | [20]
inactive: all other assays above

CC(C)CC(=O)OCc1ccccc1
not listed: [10] | [11] | [13] | [19]
inactive: all other assays above

O=C(/C=C/c1ccccc1)OCc1ccccc1
not listed: [6] | [19]
inactive: all other assays above

CCC(C(=O)OCCOCCN(CC)CC)c1ccccc1 (stereo not drawn)
active: [11] 2.68 µM
not listed: [8] | [15] | [17] | [18]
inactive: all other assays above

COC(=O)C1=C(C)NC(C)=C(C(=O)OCC(C)C)C1c1ccccc1[N+](=O)[O-] (stereo not drawn)
24.3 µM (active) and inactive: [2]
active: [19] 11.9 µM
inactive: [1] | [3] | [4] | [5] | [6] | [7] | [15] | [16] | [17]

CC(=O)C(C)O (stereo not drawn)
not listed: [9] | [11]
inactive: all other assays above

Oc1cc(O)c2c(c1)O[C@H](c1ccc(O)c(O)c1)[C@H](O)C2
not listed: [11]
inactive: all other assays above

CCCCCCCCCCCCOCCO
active: [2] 27.3 µM
20.4 µM (active) and inactive: [7]
not listed: [6] | [20]
inactive: all other assays above

Cn1cnc2c1c(=O)[nH]c(=O)n2C
not listed: [6] | [18] | [20]
inactive: all other assays above

OCCCC1CCCCC1
not listed: [20]
inactive: all other assays above

C=CCCC=C
active: [2] 70.5 µM
not listed: [9]
inactive: all other assays above

O=c1[nH]c2cc(C(F)(F)F)c(N3CCOCC3)cc2n(CP(=O)(O)O)c1=O
active: [17] 29.8 µM
not listed: [11] | [12]
inactive: all other assays above

Cc1ccc2oc(=O)ccc2c1
not listed: [6] | [20]
inactive: all other assays above
